About 110 (9.2%) of roughly 1,200 compounds were called active. About 8% were inconclusive and are not listed.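 The calls were made as follows: active = pathway reporter half-maximal dose under half the control reporter's, or control reporter unaffected while pathway reporter is inhibited; inconclusive = either signal flat at 30 to 70% inhibition or poorly fitted; inactive = the rest.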 The list is a sample of the results. Entries with a potency or affinity are not part of this list.

A short description of the assay: TES1-eGFP NF-kB reporter inhibition versus Tet-On dsRED, dose response, selectivity assay for LMP1 NF-kB inhibitor project, imaging, HEK293T, dual-color eGFP/dsRED, cherry-picks (AID 588398). The conditions noted are these: 48 h; HEK293T Tet-On dsRED counter-screen channel, at 19.5 µM (top of the series). For orientation: A counterscreen serves to expose hits that act by an unwanted route or on another target.
Take `Cn1cccc1CC(=O)NNC(=S)Nc1ccccc1Cl`: the result was inactive.
Take `COC(=O)C1=C(C)N(CCCC(=O)O)C(=O)NC1c1cccc(Cl)c1Cl` (stereo not given): the result was inactive.
The value for `COc1cc2cc(C(=O)N3CCN(c4ccccc4OC)CC3)[nH]c2cc1OC` was “inactive”.
As for `CCN(C(=O)c1cccc(NC(=O)c2ccccc2)c1)C1CCCCC1`, the entry is “inactive”; as for `O=C(Nc1cccc(C(=O)O)c1)Nc1ccccc1Cl`, “inactive”; as for `N=c1c(-c2nc3ccccc3[nH]2)cc(C(=O)c2cccs2)nn1-c1ccccc1`, “inactive”.
As for `CCCCCC(=O)N1CCN(c2ccc(C(C)=O)cc2F)CC1`, the entry is “inactive”; as for `Cc1ccc(-c2csc(=Nc3cccnc3)n2CCCn2ccnc2)cc1C`, “inactive”; as for `COc1cc(/C=C(\C#N)c2ccccn2)ccc1OCc1ccccc1Cl`, “inactive”.
For the compound `Cc1cc(/C=C2\Cc3ccccc3C2=O)c(C)n1-c1ccccc1`, the outcome was inactive.
Take `CCCCNC(=S)Nc1ccc([N+](=O)[O-])cc1`: the result was inactive.
As to `CC(=O)NC(CCS(C)(=O)=O)C(=O)Nc1ccc(Cl)c(Cl)c1` (stereo not given), the compound was classed as inactive.
`C=C1C(=O)C2=CC1CCC(=O)C1(C)CCC(OC(C)=O)C(C)(C)C1CC2O` (stereo not given): the call was inactive.
The value for `O=C(NCC1CCOCC1)c1ccc(OC2CCN(Cc3ccccn3)CC2)cc1` was “inactive”; that for `CCc1ccc(/C=N/NC(=O)c2ccccn2)cc1` was “inactive”.
For `Cc1ccsc1-c1nc(CSCC(=O)N2CCN(c3ccccc3)CC2)c(C)o1`, the result was inactive.
For the compound `CCCSc1nc2cc(S(=O)(=O)N3CCOCC3)ccc2n1CC`, the compound was called inactive.
As for `CC(C)OCCCNC(=O)C1CCC(CNS(=O)(=O)c2ccccc2)CC1` (stereo not given), the entry is “inactive”.
The value for `NC1=NC(=O)NC1(c1ccccc1)c1ccccc1` was “inactive”.
The value for `Cc1cc(=S)[nH]c2ccccc12` was “inactive”; that for `CCOCCCn1c(=S)[nH]c2ncccc2c1=O` was “inactive”.
As to `C=CCn1c(O)c(N=NC(=S)Nc2cccc(C)c2)c2ccccc21`, the result was inactive.
As for `Cn1nc(-c2ccc(N3CCOCC3)c(NS(=O)(=O)c3ccccc3)c2)c2ccccc2c1=O`, the entry is “inactive”; as for `CCN(CC)c1ccc(/C=N/NC(=O)c2ccc3nc[nH]c3c2)c(O)c1`, “inactive”.
As for `CCN(CC)S(=O)(=O)c1ccc(N/N=C/c2ccc(O)cc2O)nc1`, the entry is “inactive”; as for `COc1cccc(/C=N/Nc2nc3ccccc3[nH]2)c1O`, “inactive”.
For `C(=N\Nc1nc2ccccc2[nH]1)/c1cccc2nccnc12`, the compound was called inactive.
As for `Cc1ccc(/C=C/c2nc3ccccc3c(=O)[nH]2)cc1`, the entry is “inactive”.
The value for `CCN(CC)c1ccc(NC(=O)c2cccc(F)c2)c(C)c1` was “inactive”.
The value for `Cc1cc(C)cc(C(=O)NCCC(=O)NCc2cc(=O)n(C)c(=O)n2C)c1` was “inactive”.
As for `O=C(CSc1nnc(-c2cccc(S(=O)(=O)N3CCOCC3)c2)n1C1CCCCCC1)NCc1ccccc1`, the compound was called inactive.
The value for `CN(C)CC(C)(C)CNS(=O)(=O)c1ccc(OC(F)(F)F)cc1` was “inactive”; that for `COc1ccc2[nH]c3c(=O)n(CCCCC(=O)N4CCC(C(N)=O)CC4)c(=S)[nH]c3c2c1` was “inactive”; that for `COc1ccc2cc(C(N)=O)/c(=N\NC(=O)c3ccccc3)oc2c1` was “inactive”.
As for `CN(C)/C=C/C(=O)c1ccc2noc(-c3ccccc3)c2c1`, the entry is “inactive”.
As for `N#Cc1c(NC(=O)CCCC(=O)O)sc2c1CCCCC2`, the entry is “inactive”.
On to `CC(C)[C@H](N[C@@H](C)c1ccccc1)c1c(O)ccc2ccccc12`, for which the compound was called inactive.
As for `CC(=O)c1c(C)[nH]c(C(=O)Nc2ccc(C)cn2)c1C`, the entry is “inactive”; as for `COc1ccc(Nc2oc(COc3ccccc3OC)nc2C#N)cc1`, “inactive”; as for `COc1cc2nc(NC(=O)c3ccco3)sc(=O)c2cc1OC`, “inactive”.
For `CCOC(=O)C1=C(C)N(C)C(=O)NC1c1ccccc1OC` (stereo not given), the compound was classed as inactive.
The value for `O=C(Nc1cc(S(=O)(=O)N2CCOCC2)ccc1Cl)c1ccncc1` was “inactive”.
The value for `O=C1C2CCCN2c2ccc(S(=O)(=O)N3CCOCC3)cc2N1Cc1ccccc1F` (stereo not given) was “inactive”; that for `CCn1nc(C(=O)Nc2nc(-c3ccccn3)cs2)c2ccccc2c1=O` was “inactive”.
The value for `COc1ccc(C2CC(C(F)(F)F)n3ncc(C(=O)NCc4cccnc4)c3N2)cc1OC` (stereo not given) was “inactive”.
In the case of `C=CCN=C1NN=C(c2cc(C)n(CCOC)c2C)CS1`, the call was inactive.
As for `Cc1cccc(C)c1NC(=O)CN(C)CC(=O)Nc1ccccc1Oc1ccccc1`, the entry is “inactive”.
As for `Cc1sc2nc(SCC(=O)OC(C)C)n(C)c(=O)c2c1C`, the entry is “inactive”; as for `O=C(c1ccc(Cl)cc1)N1CCN(CCOc2ccccc2)CC1`, “inactive”.
The value for `Cc1cccc(Cn2cc(SCC(=O)Nc3nccs3)c3ccccc32)c1` was “inactive”; that for `O=C(CSc1nc2ccccc2c(=O)n1CCCN1CCOCC1)Nc1ccc(Br)cc1` was “inactive”.
`O=C(Cn1cc(CNC(=O)C2CCCCC2)nn1)Nc1cc(C(F)(F)F)ccc1Cl`: the outcome was inactive.
The value for `COc1ccc(NC(=O)c2cc3ccccc3oc2=O)cc1` was “inactive”; that for `COc1ccc(C(=O)Nc2cccc(C(=O)N/N=C/c3ccc(OC)cc3OC)c2)cc1` was “inactive”.
Take `COc1cc(NC(=S)N2CCN(CCO)CC2)cc(OC)c1`: the result was inactive.
As for `CCCc1nc(SCC(=O)NCc2ccco2)c2c(=O)n(C)c(=O)n(C)c2n1`, the compound was called inactive.
As for `Oc1c(N=NC(=S)Nc2ccccc2F)c2ccccc2n1Cc1ccccc1F`, the entry is “inactive”; as for `O=C1C=Cc2cccc3ccc(O)c1c23`, “inactive”.
As for `COc1ccc(OC)c(CCNC(=O)CCn2nc(C)c3c(C)n(-c4ccccc4)nc3c2=O)c1`, the entry is “inactive”; as for `COc1cc(/C=C2/SC(=S)N(Cc3ccccc3)C2=O)ccc1OCC(=O)O`, “inactive”; as for `Cc1ccc(C2=C/C(=C\c3cccnc3)C(=O)O2)cc1`, “inactive”.
Regarding `O=C(O)CN1C(=O)/C(=C\c2ccccc2OCc2ccc(Cl)cc2Cl)SC1=S`, the result was inactive.
The value for `CC1S/C(=C(\C#N)C(=O)NCc2ccco2)N(Cc2ccco2)C1=O` (stereo not given) was “inactive”; that for `CCc1ccc(/C=C2\SC(=S)N(CCCC(=O)NC3=NCCS3)C2=O)cc1` was “inactive”.
As for `O=C(CCCN1C(=O)/C(=C/c2ccccc2Cl)SC1=S)NNC(=O)c1ccccc1Cl`, the entry is “inactive”; as for `CCCC(C)NC(C)C(=O)NC1CCCC1` (stereo not given), “inactive”; as for `COc1ccc(C(=O)Nn2c(SCC(=O)NCc3ccco3)nc3ccccc3c2=O)cc1`, “inactive”.
As for `O=C(Nc1ccc(Br)cc1)C1CC(O)CN1C(=O)OCc1ccccc1` (stereo not given), the entry is “inactive”; as for `CCOc1ccc(NC(=O)CCc2nnc3ccc(N4CCC5(CC4)OCCO5)nn23)cc1`, “inactive”.
Take `COc1ccc(N2CCN(c3ncnc4c3[nH]c3ccccc34)CC2)cc1`: the compound was classed as inactive.
The value for `CC1(C)CN(Cc2ccccc2)C(=O)[C@H]1CC(=O)Nc1ccccc1` was “inactive”.
For `CC(=O)c1ccccc1OCC(=O)Nc1cccc(S(=O)(=O)N2CCCC2)c1`, the compound was classed as inactive.
As for `Cc1ccc(C(=O)Nc2cccc(C(F)(F)F)c2)cc1Nc1ncnc2nc[nH]c12`, the entry is “inactive”; as for `CC(=O)Nc1ccc(C=NNc2nnc(NN=Cc3ccc(NC(C)=O)cc3)c3ccccc23)cc1`, “inactive”.
Consider `Cc1ccnc(NC(=O)c2cccc(NC(=O)c3ccc(Cl)c(Cl)c3)c2)c1`, for which the compound was classed as inactive.
As for `COc1ccc(NC(=O)COC(=O)/C=C/c2ccc(OC)c(S(=O)(=O)N3CCOCC3)c2)cc1`, the entry is “inactive”.
The value for `COc1ccc(C=C2CS(=O)(=O)CC(=Cc3ccc(OC)cc3)C2=O)cc1` was “inactive”.
As for `COC(=O)[C@@]1(Cc2ccccc2)[C@H]2C(=O)N(Cc3ccccc3)C(=O)[C@H]2[C@H]2CN=C(SCc3ccc(Cl)cc3)N21`, the entry is “inactive”.
`CCOc1ccc(NC(=S)N=Nc2c(O)[nH]c3ccccc23)cc1`: the compound was classed as inactive.
The value for `CC(NC(=O)CNC(=O)OCc1ccccc1)C(=O)N1CC(O)CC1C(=O)OCc1ccccc1` (stereo not given) was “inactive”; that for `CCN1CCN(Cc2ccc(NC(=O)c3ccc(C)c(NC(=O)c4cccc5[nH]ccc45)c3)cc2C(F)(F)F)CC1` was “inactive”.
As for `Cc1ccc(C)c(Cn2c(O)c(N=NC(=S)Nc3ccccc3F)c3ccccc32)c1`, the entry is “inactive”; as for `COc1cc(OC)cc(-c2cc3nc(C)c(CCC(=O)O)c(C)n3n2)c1`, “inactive”; as for `O=C(C[n+]1ccccc1)N/N=C/c1ccc(O)cc1`, “inactive”.
The value for `C#CCN(C[C@@H]1[C@@H](OC(=O)NCc2ccccc2F)[C@@H](OC(=O)NCc2ccccc2F)Cn2c(=O)ccc(=O)n21)S(=O)(=O)c1ccc(C)cc1` was “inactive”.
As to `Cc1ccnc(NC(=O)c2ccc(OCC3CCCO3)cc2)c1` (stereo not given), the call was inactive.
As for `Cc1ccc(-n2c(=O)c3c(c4cc(C)ccc4n3C)n(CC(=O)NCC3CCCO3)c2=O)cc1` (stereo not given), the entry is “inactive”; as for `CCOc1ccc(C(=O)NC(=S)N(Cc2ccccc2)Cc2ccccc2)cc1`, “inactive”.
As for `O=C(Nc1cc(Cl)ccc1Cl)C1Cc2ccccc2O/C1=N\O` (stereo not given), the entry is “inactive”.
The value for `CCOC(=O)c1sc2nc(C)nc(NCc3ccccc3)c2c1C` was “inactive”; that for `COc1ccc(CN2C(=O)c3cccnc3C2Nc2cc(Cl)ccc2OC)cc1` (stereo not given) was “inactive”; that for `CCC(=O)NC(c1ccc(C)cc1)c1cc(Cl)c2cccnc2c1O` (stereo not given) was “inactive”.
As for `CCC(=O)NC(c1cc(Cl)c2cccnc2c1O)C1CC1` (stereo not given), the compound was classed as inactive.
As for `CC(=O)NC(c1ccc(Cl)cc1Cl)c1ccc2cccnc2c1O` (stereo not given), the entry is “inactive”.
The value for `CN(C)S(=O)(=O)c1ccc(Cl)c(C(=O)NCCNC(=O)c2cc(S(=O)(=O)N(C)C)ccc2Cl)c1` was “inactive”; that for `CCNc1nc(CN2CCOCC2)nc2sc3c(c12)CCC3` was “inactive”.
The value for `Cc1nn(-c2ccccc2)c(Cl)c1C(=O)N1CCN(c2ncnc3c2cnn3-c2ccccc2)CC1` was “inactive”.
In the case of `O=c1nc(N/N=C/C=C/c2ccccc2)cn[nH]1`, the compound was classed as inactive.
As for `CN(CCNC(=O)C1CCN(S(=O)(=O)N2CCOCC2)CC1)CCc1ccccc1`, the entry is “inactive”.
Take `O=C(N/N=C/c1cc2c3c(c1O)CCCN3CCC2)c1ccccc1O`: the result was inactive.
Consider `CCOC(=O)C1CCN(S(=O)(=O)Cc2ccccc2)C1=O` (stereo not given), for which the compound was classed as inactive.
On to `CCOC(=O)CCSc1nc(N2CCOCC2)c2c(c1C#N)CC(C)(C)OC2`, for which the result was inactive.
For the compound `COc1ccc(C=NNc2nc3ccccc3s2)cc1`, the call was inactive.
As for `C(=Cc1nc2ccccc2o1)c1ccc2c(c1)OCO2`, the entry is “inactive”; as for `c1ccn2cc(-c3ccc4c(c3)OCCO4)nc2c1`, “inactive”.

The values are drawn from PubChem BioAssay AID588398 (Broad Institute, 2011).
